Many of the other results were omitted from the sample, so hits are more common in it than they were.
LmPK inh = blocks Leishmania mexicana pyruvate kinase activity | Q27686 | purified LmPK, Kinase-Glo ATP luminescence, 1 h | Potency, µM (highest dose often 57.5 µM), without a hit: top-dose activity change, negative = inhibition, hits mostly inhibitors | 290,000 tested, 0.37% active; note: potency is the fitted concentration of half-maximal effect; % is set by controls: 0 for no effect and ±100 for the full control effect
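Purified LmPK (0.1 nM) converted ADP (0.1 mM) to ATP with PEP (0.5 mM) in imidazole buffer pH 7.2 with KCl and MgCl2, 1 h at room temperature. ATP was read by Kinase-Glo luminescence; data normalized to uninhibited and no-enzyme controls.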
Giardia FBPA inh = Giardia lamblia aldolase inhibition. purified Giardia FBPA. A8B2U2. Potency, µM (highest dose often 59.6 µM), inactives show at the top dose activity, negative = inhibition, usual class: inhibitors. 290,000 tested, 0.71% active; note: potency is the fitted concentration of half-maximal effect; % is set by controls: 0 for no effect and ±100 for the full control effect; nearly all actives have a fitted effect of over 55% in size
Target sequence (A8B2U2 whole entry, looked up): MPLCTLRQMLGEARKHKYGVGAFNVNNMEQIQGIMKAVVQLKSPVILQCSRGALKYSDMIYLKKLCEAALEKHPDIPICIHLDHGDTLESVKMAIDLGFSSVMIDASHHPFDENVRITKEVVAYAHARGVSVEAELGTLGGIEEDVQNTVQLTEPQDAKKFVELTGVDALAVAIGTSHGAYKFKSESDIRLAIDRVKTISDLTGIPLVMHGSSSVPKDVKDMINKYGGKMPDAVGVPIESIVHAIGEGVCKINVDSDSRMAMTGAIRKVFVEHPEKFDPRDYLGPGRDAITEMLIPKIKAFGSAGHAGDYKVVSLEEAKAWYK
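Giardia FBPA (40 nM reagent) was preincubated 10 min at RT with compound (up to 57.5 uM final), then substrate plus GAPDH/TPI/NAD/arsenate coupling system with diaphorase/resazurin was added; resorufin fluorescence (525/598 nm) was read after 20 min.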
Tb PYK inh = T. brucei pyruvate kinase inhibition; TbPYK enzyme, Kinase-Glo Plus ATP luminescence, 45 min; AID 624173; Q57TT1; Potency, µM (top dose mostly 76.8 µM), inactives show at the top dose activity, negative = inhibition, actives largely listed as inhibitors; 410,000 tested, 0.12% active; note: potency is the fitted concentration of half-maximal effect; % is set by controls: 0 for no effect and ±100 for the full control effect; nearly all actives have a fitted effect of over 50% in size
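T. brucei PYK with substrate was exposed to pin-transferred compounds across a concentration series, then started with 130 uM ADP (final). After 45 min at room temperature, Kinase-Glo Plus luminescence was read, normalized and curve-fitted.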
Cycloheximide cs = counter-screen for Shiga toxin inhibitors: cycloheximide protein synthesis inhibition; 300,000 tested, 12% active; max response, %; cell reporter, cycloheximide protein synthesis inhibition counterscreen; in the data active = max response mostly above about 13%, no sharp cut-off; inactive = mostly below about 14%; note: read at 38.3 µM for the half of the compounds with a filed dose; 0% is about no effect
RE007 growth inh = less growth of the S. pombe RE007 Vpr strain. S. pombe RE007 Vpr strain, BacTiter-Glo ATP luminescence, 24 h. Potency, µM (doses to about 92.2 µM), without a hit: at the highest dose activity change, negative = less growth, actives largely listed as inhibitors. 360,000 tested, 0.21% active. AID 651644; active = well fitted falling curve with a large enough effect; inconclusive = small, poorly fitted or top-dose-only effect; inactive = no such curve, though single readings can be large or run the other way; note: potency is the fitted concentration of half-maximal effect; % is set by controls: 0 for no effect and ±100 for the full control effect; nearly all actives have a fitted effect of over 50% in size
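Fission yeast RE007 carrying one integrated HIV-1 vpr copy, seeded at OD 0.01 in PMG+AL medium with 23 nL pinned compound. Grown 24 h at 30 degrees; viability read by BacTiter-Glo luminescence after 5 min.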
Shiga toxin inh = inhibitors of Shiga toxin in Vero cells. Vero cells, Shiga toxin protein synthesis inhibition reporter. AID 2315. 290,000 tested, 9.2% active. inhibition, % at 38.7 µM; in the data active = inhibition mostly above about 28%, no sharp cut-off; inactive = mostly below about 43%; note: 0% is about no effect
* hit, by the source's call; i = inactive; ? = inconclusive; . = no result shown; + = active, no number; [ ] = dose if it differs, or a comment. Unless noted, calls come from the whole dose curve; as a rule, active = well fitted curve in the direction sought with a large enough effect; inconclusive = small, poorly fitted or top-dose-only effect, or another doubt; inactive = no such curve, though single readings can be large; an effect the other way counts as inactive or inconclusive.

SMILES	LmPK inh	Giardia FBPA inh	Tb PYK inh	Cycloheximide cs	RE007 growth inh	Shiga toxin inh
Cc1ccc(Cl)cc1N(C)C(=O)c1sc2nc3n(c(=O)c2c1C)CCCC3	.	.	-1%	.	.	.
Cc1ccc(C)c(S(=O)(=O)NCC(c2ccco2)S(=O)(=O)c2ccc(F)cc2)c1 (centres undefined)	.	.	1%	.	.	.
O=C(CN1C(=O)CCC1=O)c1ccc(-c2ccccc2)cc1	4%	3%	-6%	63*	28%	83*
C=CCNC1=C(Cl)C(=O)c2ccccc2C1=O	-12%	?	-1%	1	20µM*	+
CN(Cc1ccccc1)C(=O)Nc1ccc(Cl)cc1	.	.	3%	.	9%	.
COCCNC(=O)c1ccc(-c2nc(CS(=O)(=O)c3ccccc3)c(C)o2)cc1	.	.	0%	.	.	.
Cc1cccc(CSc2nnc(-c3ccccn3)n2N)c1	4%	17%	-2%	18*	10%	36
O=C(COC(=O)c1cccnc1Cl)c1ccc(F)cc1	?	5%	-5%	22*	-18%	97*
Cn1cc(Br)c(C(=O)N/N=C/c2cccc(OC3CSC3)c2)n1	-10%	-27%	-3%	57*	14%	+
O=c1c(=O)n(-c2ccccc2)ccn1Cc1c(F)cccc1Cl	.	.	5%	.	.	.
COc1ccc(N=CC2=C(O)c3ccccc3C2=O)cc1	3.2µM*	2%	-20%	24*	16%	107*
NC(N)=NN=C(/C=C/c1ccc([N+](=O)[O-])o1)/C=C/c1ccc([N+](=O)[O-])o1	.	.	3%	.	.	.
NC(N)=[N+]1CCc2ccccc2C1	.	2%	.	.	.	.
COCCCn1c(SCC(=O)Nc2ccc(C)cc2)nc2ccccc2c1=O	9%	-8%	5%	13	1%	56*
Cc1nn(CCCC(=O)Nc2cc(C(F)(F)F)ccc2Cl)c(=O)c2c1sc1ccccc12	.	.	-8%	.	.	.
CSc1ccccc1OCc1cc(C(=O)N[C@H]2CCCCNC2=O)no1	2%	.	-7%	57*	4%	128*
O=C(Cc1ccc(Br)cc1)N1CCc2ccccc2C1	2%	7%	1%	39*	-14%	.
CCc1ccc(/C=N/NC(=O)c2cc(C3CC3)nc3ccccc23)s1	-1%	4%	-6%	-3	11%	2
Cc1nc(NCCc2ccccc2)sc1C(=O)O	-2%	-2%	-2%	21	-7%	41*
CC(=O)c1sc(NCc2ccccc2)nc1C	1%	-16%	-7%	31*	9%	43
Brc1csc(/C=N/Nc2nc3ccccc3s2)c1	-5%	-5%	2%	38*	-27%	92*
CN(/N=C/c1cc([N+](=O)[O-])ccc1O)c1ccccc1	0%	10%	5%	22*	-7%	17
CCCc1ccc2oc(C(=O)N(C)Cc3nccs3)c(C)c2c1	-3%	.	-5%	56*	-13%	117*
CC(=O)c1ccc(N2CCN(C(=O)Nc3ccc(Cl)cc3)CC2)cc1	-8%[11.5 µM]	-3%	-1%	3	1%	-6
COc1ccc(NC2=NC(C)(C)CS2)cc1	-3%	-10%	-28%	28*	-10%	70*
CN(C)c1ncc2nc(-c3ccc(Cl)cc3)c(=O)n(C[C@H]3CCCO3)c2n1	.	3%	.	.	.	.
C=CCN(c1ccc(C(=O)NCCc2ccccc2)cc1)S(C)(=O)=O	5%	4%	-1%	40*	14%	44
CCOC(=O)c1c(C)[nH]c(C(=O)COC(=O)c2ccccc2NC(=O)c2ccco2)c1C	8%	4%	2%	8	-15%	-7
